# Records with an inconclusive call do not appear. A call without a number means that no potency is given here. Activity calls are given as the source filed them. Calls come from the whole dose curve; as a rule, active = well fitted activation curve with a large enough effect in the main read-out, with a control signal flat (not every such curve was filed as active); inconclusive = small, poorly fitted or top-dose-only effect, or effect the other way, or a change in a side signal; inactive = flat fitted curve, though single readings scatter.
# Target: 3',5'-cyclic-AMP phosphodiesterase 4B (Homo sapiens) (UniProt Q07343)
# Assay: qHTS Assay for Inhibitors of PDE-IV (AID 607)
# Conditions: HEK293 ACTOne CNG channel cells, membrane potential fluorescence; series mostly up to 22.9 µM
# Source text: NIH Chemical Genomics Center [NCGC]
# NIH Molecular Libraries Screening Centers Network [MLSCN]
# The cyclic nucleotide phosphodiesterases (PDEs) are proteins that catalyze hydrolysis of 3', 5'-cyclic nucleotides, such as cyclic adenosine monophosphate (cAMP) and cyclic guanosine monophosphate (cGMP), to their corresponding 5'-nucleotide monophosphates. These enzymes play an important role in controlling cellular concentrations of cyclic nucleotides and have a central role in a variety of intracellular signaling events. cAMP PDEs are emerging as a promising class of drug targets in asthma and cardiovascular disease therapeutic areas.
# There are no commercially available cell-based screening assays for PDE inhibitors: currently biochemical assays are done using pure substrates (cAMP or cGMP) and purified recombinant PDE enzymes. As with other biochemical screens on intracellular targets, false positives and false negatives may result from issues involving cell membrane permeability, cellular metabolism, and the like.
# Here we report the development of a cell-based screening assay for cAMP phosphodiesterase (PDE) inhibitors. The assay is based on the BD ACTOne# technology (BD Biosciences) which utilizes a modified cyclic nucleotide-gated channel (CNG) to monitor intracellular cAMP changes in live cells. The CNG channel is localized on the plasma membrane, and opens when the intracellular cAMP level increases, resulting in ion flux and cell membrane depolarization. The influx of cations through the CNG channel can be quantified using membrane potential (MP) dyes. We modified the BD ACTOne technology to allow the detection of PDE inhibitors, and performed an inhibitor screen for PDE-IV, which is expressed endogenously in HEK293 cells. We optimized this assay in homogeneous 1536-well plate assay format for high throughput screening.
# NCGC Assay Protocol Summary:
# The medium contained 10% FBS (Invitrogen), 2 mM L-glutamine, and 250 ug/ml G418 (Cellgro) and 1 ug/ml puromycin (Clontech). ACTOneTM parental cells (BD Biosciences) were maintained in the same medium without puromycin.
# The activity of the CNG channel was measured by BD ACTOneTM membrane potential dye kit (BD Biosciences). Forskolin, a positive control for cAMP activation and RO 20-1724, a PDE inhibitor, were both purchased from Sigma and solublized in DMSO.
# Sequence,Parameter,Value,Description
# 1,Reagent,3 uL,1000 cells/well 1536 TC treated Black plate
# 3,Compound,0.5 uL,Kalypsys dispense RO 20-1724 100 uM final [A]
# 4,Reagent,3 uL,BD membrane potential dye
# 6,Compound,23 nL,Final concentration was 0.7nM to 22.9uM
# 8,Detector,EX 535 / EM 590 [B],Envision
# Footnotes: [A] The stock 2 mM RO 20-1724 PDE inhibitor was made in 10 % DMSO. Parental cell line received 10 uM forskolin + 100 uM RO. [B] Envsion settings: Bottom Excitation 535/20 nm top emission 590/20, gain of 150 and 5 flashes per well.
# Keywords: PDE, PDE-IV, cytotoxicity, flourescence, MLSMR, MLSCN, NIH Roadmap, qHTS, NCGC
# Sequence of 3',5'-cyclic-AMP phosphodiesterase 4B (Homo sapiens) (Q07343 whole entry, looked up): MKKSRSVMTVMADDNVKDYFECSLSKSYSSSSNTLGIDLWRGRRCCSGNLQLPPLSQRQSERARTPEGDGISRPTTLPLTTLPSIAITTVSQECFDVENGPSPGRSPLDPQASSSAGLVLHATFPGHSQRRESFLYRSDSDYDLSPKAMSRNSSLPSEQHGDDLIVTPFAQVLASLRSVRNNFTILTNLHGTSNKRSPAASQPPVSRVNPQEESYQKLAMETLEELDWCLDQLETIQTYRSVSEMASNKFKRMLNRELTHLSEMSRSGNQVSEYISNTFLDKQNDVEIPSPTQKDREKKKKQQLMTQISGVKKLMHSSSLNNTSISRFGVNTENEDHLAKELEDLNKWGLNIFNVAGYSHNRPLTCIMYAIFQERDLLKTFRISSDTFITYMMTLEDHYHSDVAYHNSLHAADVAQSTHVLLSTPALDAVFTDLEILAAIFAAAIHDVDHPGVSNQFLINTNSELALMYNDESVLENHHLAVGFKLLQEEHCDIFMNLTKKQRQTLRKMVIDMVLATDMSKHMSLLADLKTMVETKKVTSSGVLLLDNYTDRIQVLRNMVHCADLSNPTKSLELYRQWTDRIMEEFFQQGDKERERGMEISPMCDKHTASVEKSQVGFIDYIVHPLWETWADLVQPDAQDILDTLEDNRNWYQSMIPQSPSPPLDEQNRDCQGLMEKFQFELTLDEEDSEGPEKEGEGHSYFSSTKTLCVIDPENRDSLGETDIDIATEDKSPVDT
row,SMILES,Potency
1,O=c1[nH]c(=S)[nH]c(-c2ccccc2)c1Cc1c(O)ccc2ccccc12,inactive
2,CCCCCCCC/C=C\CCCCCCCC(=O)NCCc1ccc(O)c(O)c1,inactive
3,CCCCCCC/C=C\CCCCCCCCC(=O)O,inactive
4,NC(N)=[N+]1CCc2ccccc2C1,inactive
5,N[C@@H](Cc1c[nH]c2ccccc12)C(=O)O,inactive
6,CCCCCCCCCCCCCCC[C@H](O)[C@H](N)CO,inactive
7,COc1ccccc1N1CCN(CCCCN2C(=O)c3ccccc3C2=O)CC1,inactive
8,COc1ccc(CCN(C)CCc2ccc(OC)c(OC)c2)cc1OC,inactive
9,CCCc1c(-c2ccc(O)cc2)nn(-c2ccc(O)cc2)c1-c1ccc(O)cc1,inactive
10,CNCCNS(=O)(=O)c1cccc2cnccc12,inactive
11,O=c1onc2n1-c1cc(Br)ccc1OC2,inactive
12,O=C(O)Cc1ccc(O)c(O)c1,inactive
13,CNc1cc(NS(=O)(=O)c2ccc(N)cc2)nc(NC)n1,inactive
14,COc1cc2c(CCNC(C)=O)c[nH]c2cc1O,inactive
15,Nc1ncnc2c1ncn2C1CCCC1,inactive
16,Cc1cc2c(cc1Cl)N(C(=O)Nc1ccnc3ccccc13)CC2,inactive
17,O=C1Cc2c([nH]c3ccc(Br)cc23)-c2ccccc2N1,inactive
18,NS(=O)(=O)c1cccc2c1c([N+](=O)[O-])cc1nc(O)c(O)nc12,inactive
19,CC[C@@H]1Cc2cc(O)ccc2C2=C1c1ccc(O)cc1C[C@H]2CC,inactive
20,C#CCn1c(=O)c2c(ncn2C)n(C)c1=O,inactive

row,SMILES,Potency
1,O=[N+]([O-])c1cccc2c(Br)[nH]nc12,inactive
2,NCCCNCCCCNCCCN,inactive
3,NC/C=C\C(=O)O,inactive
4,CCCCCCCCCCCCCCSCC(=O)O,inactive
5,COCc1nc2c([nH]1)c(=O)n(C)c(=O)n2CC(C)C,inactive
6,C[C@H](O)C(=O)C1=Nc2c(nc(N)[nH]c2=O)NC1,inactive
7,Oc1cc(O)c2c(c1)O[C@H](c1ccc(O)c(O)c1)[C@@H](O)C2,inactive
8,O=[N+]([O-])c1cccc2cn[nH]c12,inactive
9,Nc1ccc(N2C(=O)c3ccccc3C2=O)c(Cl)c1,inactive
10,O=C(O)C1=CCCN(CCON=C(c2ccccc2)c2ccccc2)C1,inactive
11,CCCCOC(=O)NS(=O)(=O)c1sc(CC(C)C)cc1-c1ccc(Cn2c(CC)nc3c(C)cc(C)nc32)cc1,inactive
12,NC(=O)c1ccccc1,inactive
13,N=C(N)SCCc1cnc[nH]1,inactive
14,CC(C)NC[C@H](O)COc1cccc2ccccc12,inactive
15,C[N+](C)(C)CC=O,inactive
16,COc1ccc(NC(=O)c2ccc(-c3ccc(-c4noc(C)n4)cc3C)cc2)cc1N1CCN(C)CC1,inactive
17,O=c1[nH]ccc2c(O)cccc12,inactive
18,CCN1C(=O)C=CC1=O,inactive
19,Nc1nc2[nH]c(=O)cnc2c(=O)[nH]1,inactive
20,O=C(O)c1cccnc1C(=O)O,inactive
